Experiment [1] has as its target Tyrosine-protein kinase SYK (Homo sapiens) (UniProt P43405). Particulars: at 1 µM.
The target in experiment [2] is T1, Tyrosine-protein kinase Tec (Homo sapiens) (UniProt P42680).
T1 sequence (whole entry): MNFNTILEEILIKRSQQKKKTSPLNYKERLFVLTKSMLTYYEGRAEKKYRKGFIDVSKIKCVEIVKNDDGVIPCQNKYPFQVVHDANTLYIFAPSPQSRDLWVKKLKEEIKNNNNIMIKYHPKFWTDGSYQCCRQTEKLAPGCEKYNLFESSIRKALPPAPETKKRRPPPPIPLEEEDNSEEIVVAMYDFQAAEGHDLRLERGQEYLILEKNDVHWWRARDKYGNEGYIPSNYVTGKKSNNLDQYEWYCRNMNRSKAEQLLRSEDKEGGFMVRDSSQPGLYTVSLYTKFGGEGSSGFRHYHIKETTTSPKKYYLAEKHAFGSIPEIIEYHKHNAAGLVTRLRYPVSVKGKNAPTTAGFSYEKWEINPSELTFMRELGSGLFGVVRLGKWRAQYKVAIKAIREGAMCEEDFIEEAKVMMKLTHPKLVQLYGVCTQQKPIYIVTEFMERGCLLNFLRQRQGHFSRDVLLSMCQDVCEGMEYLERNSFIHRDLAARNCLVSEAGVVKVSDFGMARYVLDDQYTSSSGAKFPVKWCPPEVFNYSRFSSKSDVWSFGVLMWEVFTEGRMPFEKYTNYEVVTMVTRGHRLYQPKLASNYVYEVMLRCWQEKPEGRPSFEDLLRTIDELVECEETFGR
Conditions: at 0.1 µM.

For experiment [3], the target named is T1, Tyrosine-protein kinase Tec (Homo sapiens). Conditions: at 1 µM.
Experiment [4] deals with Angiopoietin-1 receptor (Homo sapiens) (UniProt Q02763). Conditions: at 0.1 µM.
The target is the same in experiment [5]. Particulars: at 1 µM.
Experiment [6] addresses T2, Non-receptor tyrosine-protein kinase TNK1 (Homo sapiens) (UniProt Q13470).
T2 sequence (whole entry): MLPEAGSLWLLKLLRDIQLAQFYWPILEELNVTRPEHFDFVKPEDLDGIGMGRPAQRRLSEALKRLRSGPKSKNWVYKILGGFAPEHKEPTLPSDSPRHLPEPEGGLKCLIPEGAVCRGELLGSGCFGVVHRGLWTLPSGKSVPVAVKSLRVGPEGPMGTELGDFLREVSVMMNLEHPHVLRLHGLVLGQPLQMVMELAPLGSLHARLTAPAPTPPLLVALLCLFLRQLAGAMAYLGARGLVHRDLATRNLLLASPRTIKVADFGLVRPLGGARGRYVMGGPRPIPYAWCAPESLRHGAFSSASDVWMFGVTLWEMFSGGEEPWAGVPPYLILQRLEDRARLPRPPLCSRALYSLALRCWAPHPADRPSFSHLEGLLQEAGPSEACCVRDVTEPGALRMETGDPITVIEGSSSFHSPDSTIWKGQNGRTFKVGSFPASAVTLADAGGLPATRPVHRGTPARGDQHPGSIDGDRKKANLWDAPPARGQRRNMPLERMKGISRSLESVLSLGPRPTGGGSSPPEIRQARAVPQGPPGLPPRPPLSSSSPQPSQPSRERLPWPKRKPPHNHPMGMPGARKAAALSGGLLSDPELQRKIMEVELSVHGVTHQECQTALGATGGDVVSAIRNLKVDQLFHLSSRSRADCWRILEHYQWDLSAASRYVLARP
Particulars: at 0.1 µM.

Experiment [7] deals with T2, Non-receptor tyrosine-protein kinase TNK1 (Homo sapiens). Particulars: at 1 µM.
In experiment [8] the target is Activated CDC42 kinase 1 (Homo sapiens) (UniProt Q07912). Conditions: at 0.1 µM.
Sequence of Activated CDC42 kinase 1 (Homo sapiens) (Q07912 whole entry, looked up): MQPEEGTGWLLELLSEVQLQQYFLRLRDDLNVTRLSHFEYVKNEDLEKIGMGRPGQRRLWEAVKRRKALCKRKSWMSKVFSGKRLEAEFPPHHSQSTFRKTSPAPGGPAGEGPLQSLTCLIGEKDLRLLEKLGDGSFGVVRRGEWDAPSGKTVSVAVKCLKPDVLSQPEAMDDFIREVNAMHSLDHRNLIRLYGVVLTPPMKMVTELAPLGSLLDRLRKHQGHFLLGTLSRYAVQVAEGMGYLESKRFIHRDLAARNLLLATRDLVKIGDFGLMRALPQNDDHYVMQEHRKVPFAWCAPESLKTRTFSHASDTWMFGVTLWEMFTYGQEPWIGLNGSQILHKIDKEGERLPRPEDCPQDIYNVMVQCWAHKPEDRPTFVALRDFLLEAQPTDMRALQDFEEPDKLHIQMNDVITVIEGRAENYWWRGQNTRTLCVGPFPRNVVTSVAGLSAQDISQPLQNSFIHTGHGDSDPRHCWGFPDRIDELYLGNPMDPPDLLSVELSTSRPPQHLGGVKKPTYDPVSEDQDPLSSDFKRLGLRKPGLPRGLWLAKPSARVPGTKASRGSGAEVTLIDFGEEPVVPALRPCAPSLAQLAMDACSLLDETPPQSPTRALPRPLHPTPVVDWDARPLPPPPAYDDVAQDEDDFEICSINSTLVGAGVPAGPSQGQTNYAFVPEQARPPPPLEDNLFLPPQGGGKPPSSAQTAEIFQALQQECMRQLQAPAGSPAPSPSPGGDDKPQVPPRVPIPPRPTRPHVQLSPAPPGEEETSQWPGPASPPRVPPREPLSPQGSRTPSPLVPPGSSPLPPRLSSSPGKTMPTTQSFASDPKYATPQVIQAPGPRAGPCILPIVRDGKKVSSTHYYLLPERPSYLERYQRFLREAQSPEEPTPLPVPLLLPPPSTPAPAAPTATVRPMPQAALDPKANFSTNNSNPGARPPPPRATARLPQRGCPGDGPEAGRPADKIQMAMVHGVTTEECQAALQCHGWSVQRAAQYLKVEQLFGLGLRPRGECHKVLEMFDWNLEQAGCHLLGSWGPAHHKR
Experiment [9] shares this target. Particulars: at 1 µM.
Experiment [10] addresses High affinity nerve growth factor receptor (Homo sapiens) (UniProt P04629). Particulars: at 0.1 µM.
For experiment [11] the target is unchanged. Particulars: at 1 µM.
Experiment [12] deals with BDNF/NT-3 growth factors receptor (Homo sapiens) (UniProt Q16620). Particulars: at 0.1 µM.
Sequence of BDNF/NT-3 growth factors receptor (Homo sapiens) (Q16620 32-822 limits assumed): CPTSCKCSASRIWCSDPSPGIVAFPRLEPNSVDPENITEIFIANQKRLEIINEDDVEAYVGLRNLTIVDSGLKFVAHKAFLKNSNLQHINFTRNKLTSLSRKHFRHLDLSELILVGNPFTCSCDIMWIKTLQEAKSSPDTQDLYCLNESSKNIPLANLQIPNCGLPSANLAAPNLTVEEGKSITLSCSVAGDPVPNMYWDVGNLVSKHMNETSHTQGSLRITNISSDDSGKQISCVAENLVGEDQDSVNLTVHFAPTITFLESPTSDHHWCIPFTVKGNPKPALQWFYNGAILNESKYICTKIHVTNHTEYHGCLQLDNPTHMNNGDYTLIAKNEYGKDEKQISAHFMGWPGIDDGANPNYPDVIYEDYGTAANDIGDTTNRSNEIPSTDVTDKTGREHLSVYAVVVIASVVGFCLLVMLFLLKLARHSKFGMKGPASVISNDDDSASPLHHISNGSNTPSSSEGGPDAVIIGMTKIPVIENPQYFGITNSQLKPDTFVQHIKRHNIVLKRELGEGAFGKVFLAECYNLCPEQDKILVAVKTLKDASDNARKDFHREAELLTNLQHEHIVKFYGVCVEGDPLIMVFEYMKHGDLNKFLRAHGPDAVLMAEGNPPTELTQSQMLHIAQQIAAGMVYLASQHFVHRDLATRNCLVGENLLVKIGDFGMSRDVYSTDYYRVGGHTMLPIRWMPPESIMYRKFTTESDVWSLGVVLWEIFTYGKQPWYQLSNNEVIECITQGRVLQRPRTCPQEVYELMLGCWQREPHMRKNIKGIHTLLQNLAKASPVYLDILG
The target is the same in experiment [13]. Conditions: at 1 µM.
Experiment [14] concerns the target NT-3 growth factor receptor (Homo sapiens) (UniProt Q16288). Particulars: at 0.1 µM.
Experiment [15] has the same target. Conditions: at 1 µM.
In experiment [16] the target is T3, Tyrosine-protein kinase TXK (Homo sapiens) (UniProt P42681).
T3 sequence (whole entry): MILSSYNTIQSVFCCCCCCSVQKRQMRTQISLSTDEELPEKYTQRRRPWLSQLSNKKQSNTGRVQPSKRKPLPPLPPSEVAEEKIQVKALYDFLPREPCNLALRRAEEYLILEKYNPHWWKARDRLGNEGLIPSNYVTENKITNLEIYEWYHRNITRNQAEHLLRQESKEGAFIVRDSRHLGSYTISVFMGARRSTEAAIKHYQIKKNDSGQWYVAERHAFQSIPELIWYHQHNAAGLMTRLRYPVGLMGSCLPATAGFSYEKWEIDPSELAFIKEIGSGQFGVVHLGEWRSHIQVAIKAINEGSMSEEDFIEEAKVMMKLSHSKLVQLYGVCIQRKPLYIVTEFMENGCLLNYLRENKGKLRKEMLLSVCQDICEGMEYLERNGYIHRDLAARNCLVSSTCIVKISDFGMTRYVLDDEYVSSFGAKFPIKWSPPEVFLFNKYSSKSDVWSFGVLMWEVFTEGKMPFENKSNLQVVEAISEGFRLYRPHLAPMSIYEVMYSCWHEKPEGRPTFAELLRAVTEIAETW
Conditions: at 0.1 µM.

The target of experiment [17] is T3, Tyrosine-protein kinase TXK (Homo sapiens). Conditions: at 1 µM.
In experiment [18] the target is Non-receptor tyrosine-protein kinase TYK2 (Homo sapiens) (UniProt P29597). Conditions: at 0.1 µM.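 Also: each value is a mean of the inhibition readings.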
Sequence of Non-receptor tyrosine-protein kinase TYK2 (Homo sapiens) (P29597 whole entry): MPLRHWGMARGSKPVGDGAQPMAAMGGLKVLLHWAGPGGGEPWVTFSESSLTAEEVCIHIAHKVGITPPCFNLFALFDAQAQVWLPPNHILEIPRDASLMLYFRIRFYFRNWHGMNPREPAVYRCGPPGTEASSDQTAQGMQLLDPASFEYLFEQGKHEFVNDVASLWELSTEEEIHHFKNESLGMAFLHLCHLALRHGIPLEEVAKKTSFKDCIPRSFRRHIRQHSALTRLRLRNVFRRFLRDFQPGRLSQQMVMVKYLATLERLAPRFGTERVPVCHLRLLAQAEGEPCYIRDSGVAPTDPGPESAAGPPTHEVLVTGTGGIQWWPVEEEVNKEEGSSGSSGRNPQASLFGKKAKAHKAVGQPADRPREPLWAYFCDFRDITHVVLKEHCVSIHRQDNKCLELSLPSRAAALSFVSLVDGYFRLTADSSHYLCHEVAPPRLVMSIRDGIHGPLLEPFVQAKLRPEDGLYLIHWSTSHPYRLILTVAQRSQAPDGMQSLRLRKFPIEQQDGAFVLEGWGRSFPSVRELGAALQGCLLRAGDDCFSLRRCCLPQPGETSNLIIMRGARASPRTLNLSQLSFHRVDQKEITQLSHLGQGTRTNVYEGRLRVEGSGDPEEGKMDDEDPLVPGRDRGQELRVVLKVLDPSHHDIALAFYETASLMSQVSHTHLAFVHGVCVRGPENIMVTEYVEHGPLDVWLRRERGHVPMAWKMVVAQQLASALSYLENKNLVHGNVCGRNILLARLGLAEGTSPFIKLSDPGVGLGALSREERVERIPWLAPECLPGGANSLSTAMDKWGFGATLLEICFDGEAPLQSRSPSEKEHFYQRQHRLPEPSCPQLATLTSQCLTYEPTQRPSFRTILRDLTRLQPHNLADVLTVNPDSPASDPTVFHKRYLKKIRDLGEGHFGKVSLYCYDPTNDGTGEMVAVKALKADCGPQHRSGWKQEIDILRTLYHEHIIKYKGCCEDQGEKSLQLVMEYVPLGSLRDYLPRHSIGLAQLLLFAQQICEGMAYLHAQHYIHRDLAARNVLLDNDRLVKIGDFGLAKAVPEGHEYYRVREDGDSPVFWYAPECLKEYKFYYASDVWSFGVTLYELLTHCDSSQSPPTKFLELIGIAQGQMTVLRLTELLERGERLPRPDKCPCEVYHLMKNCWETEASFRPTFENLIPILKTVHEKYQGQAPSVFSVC
The target in experiment [19] is T4, Dual specificity protein kinase TTK (Homo sapiens) (UniProt P33981).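 Also: reported figures are mean TTK inhibition at 1 µM.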
T4 sequence (whole entry): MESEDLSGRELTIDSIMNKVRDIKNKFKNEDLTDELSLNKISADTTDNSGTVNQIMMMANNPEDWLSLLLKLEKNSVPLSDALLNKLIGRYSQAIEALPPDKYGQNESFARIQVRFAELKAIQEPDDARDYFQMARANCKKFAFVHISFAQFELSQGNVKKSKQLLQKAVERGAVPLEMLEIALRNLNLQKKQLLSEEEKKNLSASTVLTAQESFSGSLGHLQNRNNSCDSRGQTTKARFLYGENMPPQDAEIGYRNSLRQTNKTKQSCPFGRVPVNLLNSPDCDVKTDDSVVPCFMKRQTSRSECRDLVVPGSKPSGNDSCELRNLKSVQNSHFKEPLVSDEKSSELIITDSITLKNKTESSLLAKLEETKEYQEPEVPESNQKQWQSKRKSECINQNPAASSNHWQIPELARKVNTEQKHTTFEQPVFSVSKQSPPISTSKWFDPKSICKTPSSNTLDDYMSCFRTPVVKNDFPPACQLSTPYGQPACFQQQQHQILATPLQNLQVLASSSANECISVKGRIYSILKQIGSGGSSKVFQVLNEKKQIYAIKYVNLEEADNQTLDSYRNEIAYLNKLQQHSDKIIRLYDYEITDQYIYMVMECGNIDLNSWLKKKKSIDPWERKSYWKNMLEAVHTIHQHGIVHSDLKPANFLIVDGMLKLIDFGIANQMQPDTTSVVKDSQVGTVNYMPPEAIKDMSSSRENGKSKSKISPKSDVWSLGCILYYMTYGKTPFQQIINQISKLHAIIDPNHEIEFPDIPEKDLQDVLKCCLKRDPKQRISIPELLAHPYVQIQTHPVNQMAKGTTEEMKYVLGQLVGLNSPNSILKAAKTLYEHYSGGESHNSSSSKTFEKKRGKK
Particulars: at 1 µM.

The target of experiment [20] is T5, Aurora kinase A (Homo sapiens) (UniProt O14965).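 Also: each reported value is a mean percent inhibition of Aurora-A.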
T5 sequence (whole entry): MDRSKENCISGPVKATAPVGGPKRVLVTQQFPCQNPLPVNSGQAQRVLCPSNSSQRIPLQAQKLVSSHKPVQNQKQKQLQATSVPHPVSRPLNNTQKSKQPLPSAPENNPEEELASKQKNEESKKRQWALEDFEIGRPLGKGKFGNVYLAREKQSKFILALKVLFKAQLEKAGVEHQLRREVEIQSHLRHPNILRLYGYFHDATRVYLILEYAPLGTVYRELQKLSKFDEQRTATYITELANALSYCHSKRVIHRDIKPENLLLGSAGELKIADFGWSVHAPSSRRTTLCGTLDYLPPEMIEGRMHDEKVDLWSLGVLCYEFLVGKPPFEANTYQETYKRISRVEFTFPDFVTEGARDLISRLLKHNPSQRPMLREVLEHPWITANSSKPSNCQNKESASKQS
Conditions: at 0.1 µM.

Sequence of NT-3 growth factor receptor (Homo sapiens) (Q16288 32-839 limits assumed): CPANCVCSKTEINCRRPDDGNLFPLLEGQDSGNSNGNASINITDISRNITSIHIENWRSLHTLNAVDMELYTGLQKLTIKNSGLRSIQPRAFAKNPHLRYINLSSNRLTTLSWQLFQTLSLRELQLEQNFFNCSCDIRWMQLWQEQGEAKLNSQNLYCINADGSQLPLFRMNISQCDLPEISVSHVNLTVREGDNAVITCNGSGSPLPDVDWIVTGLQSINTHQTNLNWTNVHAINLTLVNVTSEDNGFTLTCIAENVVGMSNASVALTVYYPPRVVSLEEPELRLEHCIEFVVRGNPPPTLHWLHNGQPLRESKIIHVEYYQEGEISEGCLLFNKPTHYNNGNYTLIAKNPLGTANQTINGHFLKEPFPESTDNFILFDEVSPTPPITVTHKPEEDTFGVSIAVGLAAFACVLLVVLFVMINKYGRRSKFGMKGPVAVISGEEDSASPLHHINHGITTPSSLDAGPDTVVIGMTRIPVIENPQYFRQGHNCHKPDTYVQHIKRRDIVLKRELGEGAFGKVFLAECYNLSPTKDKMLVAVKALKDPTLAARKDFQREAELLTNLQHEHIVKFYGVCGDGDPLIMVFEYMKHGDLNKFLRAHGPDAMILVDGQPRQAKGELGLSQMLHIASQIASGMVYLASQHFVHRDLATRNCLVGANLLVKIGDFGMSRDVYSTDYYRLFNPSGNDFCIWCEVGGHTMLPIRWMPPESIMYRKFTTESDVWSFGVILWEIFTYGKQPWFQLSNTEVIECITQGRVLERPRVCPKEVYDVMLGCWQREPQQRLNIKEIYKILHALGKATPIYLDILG
Sequence of High affinity nerve growth factor receptor (Homo sapiens) (P04629 33-796 limits assumed): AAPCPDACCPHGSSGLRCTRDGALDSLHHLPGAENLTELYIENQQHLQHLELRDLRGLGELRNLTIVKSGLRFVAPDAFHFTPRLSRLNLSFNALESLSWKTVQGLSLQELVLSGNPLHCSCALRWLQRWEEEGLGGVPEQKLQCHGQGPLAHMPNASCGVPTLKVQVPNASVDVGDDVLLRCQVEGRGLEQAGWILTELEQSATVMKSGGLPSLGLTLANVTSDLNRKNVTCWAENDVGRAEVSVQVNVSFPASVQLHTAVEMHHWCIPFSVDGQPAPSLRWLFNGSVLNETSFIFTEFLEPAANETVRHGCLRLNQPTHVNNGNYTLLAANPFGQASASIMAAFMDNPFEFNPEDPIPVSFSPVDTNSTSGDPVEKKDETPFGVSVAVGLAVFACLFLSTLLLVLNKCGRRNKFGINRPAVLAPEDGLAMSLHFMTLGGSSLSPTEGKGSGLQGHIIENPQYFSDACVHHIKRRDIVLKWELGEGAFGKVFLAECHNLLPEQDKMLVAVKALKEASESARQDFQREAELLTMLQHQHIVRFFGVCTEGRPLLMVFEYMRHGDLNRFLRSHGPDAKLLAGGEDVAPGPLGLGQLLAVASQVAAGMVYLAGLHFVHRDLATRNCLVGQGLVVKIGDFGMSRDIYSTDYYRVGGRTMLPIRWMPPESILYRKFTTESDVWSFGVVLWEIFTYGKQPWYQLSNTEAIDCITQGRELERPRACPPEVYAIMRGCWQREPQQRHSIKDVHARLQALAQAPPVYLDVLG

Turning to `Clc1ccc(CNc2nccc(-c3cnn4ncccc34)n2)cc1`, the inhibition in experiment [1] turned out to be 1.6%; in experiment [2], 3.07%; in [3], 7.34%; in experiment [4], 0.58%; in experiment [5], 4.03%; in experiment [6] it was 2.4%. For the same compound, the inhibition in experiment [7] worked out at 14.8%; in experiment [8] it was 0.35%; in experiment [9] it was 3.23%; in experiment [10] it was 1.42%; in experiment [11] it was 1.03%; in experiment [12], 0.46%. In addition, the inhibition in experiment [13] is 1.45%; in [14] it was 0.37%; in experiment [15] it was 2.98%; in experiment [16], 2.07%; in experiment [17] it was 6.82%; in experiment [18] it was -1.15%. Moreover, the inhibition was 10.5% in [19] and 0.34% in experiment [20].
With `CCc1cccc(CC)c1/C=C/c1cncc(C(=O)NC)c1`, the inhibition in experiment [1] is -0.49%; in experiment [2], 4.18%; in experiment [3], 7.25%; in experiment [4] it was 1.3%; in [5], 3.17%; in experiment [6], 5.96%. In addition, the inhibition in [7] turned out to be 10.2%; in experiment [8], 1.3%; in experiment [9], 2.37%; in experiment [10], 1.94%; in experiment [11], 1.65%; in experiment [12] it was 1.04%. The inhibition is 3.79% in [13]; 1.36% in [14]; 3.49% in experiment [15]; 3.65% in [16]; 8.4% in experiment [17]; -7.46% in [18]. The values for the inhibition in [19] and in experiment [20] were -0.69% and 2.26%, respectively.
As to `COc1cc2ncn(-c3cc(OCc4ccccc4C(F)(F)F)c(C(C)=O)s3)c2cc1OC`, the inhibition was -5.75% in experiment [1]; -0.08% in experiment [2]; 5.16% in experiment [3]; 1.54% in experiment [4]; 8.41% in experiment [5]; 0.64% in experiment [6]. Further, the inhibition in experiment [7] was determined as 23.6%; in experiment [8], 1.52%; in [9], 3.29%; in [10], 2.3%; in experiment [11], 1.61%; in experiment [12] it was 1.74%. In addition, the inhibition in [13] is 2.56%; in experiment [14], 0.64%; in experiment [15] it was 4.16%; in [16], -0.06%; in experiment [17], 5.24%; in experiment [18], -1.78%. For the same compound, the inhibition came to 8.19% in experiment [19] and 2.64% in experiment [20].
`Fc1ccc(-c2ncn(C3CCNCC3)c2-c2ccnc(Oc3ccc(F)c(F)c3)n2)cc1`: the inhibition in experiment [1] was -2.3%; in experiment [2], -2.35%; in [3], 0.11%; in experiment [4], 0.38%; in experiment [5] it was 3.09%; in [6] it was 0.22%. Further, the inhibition was 4.28% in [7]; -0.47% in experiment [8]; -0.07% in [9]; 2.3% in [10]; 3.11% in [11]; 3.23% in [12]. For the same compound, the inhibition is 3.93% in experiment [13]; 2.87% in experiment [14]; 4.23% in experiment [15]; -5.36% in [16]; 0.03% in [17]; -3.58% in [18]. For the same compound, the inhibition in experiment [19] was 14%; in experiment [20] it was -0.65%.
In the case of `C/C(Nc1ccc(S(N)(=O)=O)cc1)=C1/C(=O)Nc2ccccc21`, the inhibition was 0.6% in experiment [1]; -1.54% in [2]; -2.14% in experiment [3]; 0.44% in [4]; 2.44% in experiment [5]; -3.91% in experiment [6]. Besides, the inhibition in experiment [7] is 9.56%; in experiment [8], -1.14%; in [9], 0.65%; in experiment [10], 4.48%; in [11], 38.3%; in experiment [12] it was 14.1%. Also, the inhibition in experiment [13] is 61.8%; in experiment [14] it was 17.4%; in experiment [15], 87.1%; in [16] it was -0.52%; in [17] it was -0.74%; in experiment [18], 1.41%. Further, the values for the inhibition in experiment [19] and in experiment [20] were 35.7% and 2.21%, respectively.
Regarding `COc1ccc2cc(-c3c(-c4ccncc4)nc(-c4ccc([S+](C)[O-])cc4C)n3C)ccc2c1` (stereo not given), the inhibition was 0.6% in experiment [1]; 0.44% in [2]; 0.84% in experiment [3]; 76.9% in experiment [4]; 82.2% in [5]; -3.02% in experiment [6]. For the same compound, the inhibition in experiment [7] was 12.5%; in experiment [8] it was -0.21%; in experiment [9], 0.9%; in experiment [10] it was 0.64%; in experiment [11], -0.68%; in experiment [12] it was -0.26%. Moreover, the inhibition was -0.8% in [13]; -0.79% in experiment [14]; 1.56% in experiment [15]; 0.29% in experiment [16]; 1.25% in experiment [17]; -1.86% in experiment [18]. Also, the inhibition is 1.61% in experiment [19] and -0.61% in [20].

Source of the values: ChEMBL document CHEMBL1961873, “Compounds: GSK PKIS; Assays: Nanosyn kinase panel” (2012).
